Screening results: PubChem, The Scripps Research Institute Molecular Screening Center
A selection: hits, their analogues and other compounds. The true share with any hit is near 2.9%.
pPAFAH inh: pPAFAH (human) enzyme inhibition. AID 463082. recombinant pPAFAH, FP-rhodamine probe fluorescence polarization. 330,000 compounds, 1.5% hits. inhibition, % at 3.39 µM. Q13093;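 active = inhibition above the mean inhibition across the screen plus 3 SD, cut at about 25% in these data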;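 note: inhibitors block binding of the rhodamine activity-based probe so polarization drops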
Target sequence (Q13093 whole entry, looked up): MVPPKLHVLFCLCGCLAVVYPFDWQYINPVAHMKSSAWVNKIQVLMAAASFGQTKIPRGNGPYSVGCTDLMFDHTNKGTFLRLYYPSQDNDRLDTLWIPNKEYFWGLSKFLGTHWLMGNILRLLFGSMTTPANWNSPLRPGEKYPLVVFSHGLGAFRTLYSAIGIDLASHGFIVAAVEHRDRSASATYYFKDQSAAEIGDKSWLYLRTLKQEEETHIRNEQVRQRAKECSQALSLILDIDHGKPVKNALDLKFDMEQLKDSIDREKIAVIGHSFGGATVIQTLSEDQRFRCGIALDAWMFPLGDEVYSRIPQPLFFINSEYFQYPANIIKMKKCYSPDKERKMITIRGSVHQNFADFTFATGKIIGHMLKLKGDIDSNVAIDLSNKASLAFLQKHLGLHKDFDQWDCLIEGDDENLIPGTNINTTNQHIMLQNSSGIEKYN
PAFAH1B3 FP inh: inhibitors of human PAFAH1B3; Q15102; recombinant PAFAH1B3, FP-rhodamine probe, fluorescence polarization; inhibition, % at 3.39 µM; 340,000 compounds, 0.28% hits; AID 492972;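 active = inhibition above the screen-wide average of all tested compounds plus 3 SD, cut at about 25% in these data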
Fam108B inh: blocks mouse Fam108B hydrolase in RBBP9 counter-screen. 300,000 compounds, 0.33% hits. inhibition, % at 9.51 µM. recombinant Fam108B, FP-Rh probe fluorescence polarization. AID 1947;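 active = inhibition above the screen mean inhibition plus 3 SD, computed separately per campaign, cut at about 18% in these data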;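 note: inhibitors lower polarization as less probe binds the enzyme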
PAFAH2 FP inh: inhibitors of human PAFAH2. Q99487. recombinant PAFAH2, FP-rhodamine activity probe, fluorescence polarization. inhibition, % at 3.39 µM. 340,000 compounds, 0.99% hits. AID 492956;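 active = inhibition above the mean over all tested compounds plus 3 SD, cut at about 30% in these data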;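 note: inhibitors block probe labeling of enzyme so polarization drops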
PME-1 primary: PME-1 (human) inhibition; recombinant PME-1, FP-Rh probe fluorescence polarization; inhibition, % at 5.9 µM; 320,000 compounds, 0.53% hits; AID 2130;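 active = inhibition above the campaign mean of all compounds plus 3 SD, cut at about 26% in these data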;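 note: competitive labeling of PME-1 active site by serine hydrolase directed probe; inhibitors block probe labeling so polarization falls and inhibition rises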
PAFAH1B2 inh: inhibitors of human PAFAH1B2; inhibition, % at 3.39 µM; 340,000 compounds, 1.2% hits; P68402; recombinant PAFAH1B2, FP-rhodamine activity probe, fluorescence polarization; AID 492953;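 active = inhibition above the mean of all tested compounds plus 3 SD, cut at about 24% in these data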
Target sequence (P68402 whole entry, looked up): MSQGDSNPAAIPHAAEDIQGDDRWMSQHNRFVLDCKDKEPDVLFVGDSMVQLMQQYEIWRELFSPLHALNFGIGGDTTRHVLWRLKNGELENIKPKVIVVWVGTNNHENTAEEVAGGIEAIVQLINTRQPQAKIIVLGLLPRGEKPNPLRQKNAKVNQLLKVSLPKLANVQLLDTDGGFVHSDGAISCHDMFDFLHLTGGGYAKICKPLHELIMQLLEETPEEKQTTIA
Of the large screens only hits and unclear results are named; the others gave an inactive call.

CCCCN(CCCC)CCNC(=O)c1cn(CC)c2ccc(S(=O)(=O)N(C)C3CCCCC3)cc2c1=O	PME-1 primary 82.5
O=C(CCS(=O)(=O)c1ccc(Cl)cc1)NCCN1C(=O)S/C(=C\c2ccccc2F)C1=O	none
CCn1cc(C(=O)NCCCN2CCCC(C)C2)c(=O)c2cc(S(=O)(=O)N(C)C3CCCCC3)ccc21 (stereo not given)	PME-1 primary 52.2
Nc1nc(SCc2ccccn2)c2ncn(C3OC(CO)C(O)C3O)c2n1 (stereo not given)	none (no result: pPAFAH inh, Fam108B inh, PME-1 primary)
Cc1ccc(C)c(NC(=O)COC(=O)c2cc3ccccc3oc2=O)c1	PME-1 primary 27 (no result: Fam108B inh)
Cc1ccc(S(=O)(=O)N2CCOCC2)cc1NC(=O)COC(=O)c1cccnc1Cl	PME-1 primary 28.8
Cc1cc(NC(=O)c2cc(-c3ccc(OC(C)C)cc3)nc3ccccc23)no1	none
Cc1ccc(S(=O)(=O)N2CCOC23CCN(S(=O)(=O)c2c(C)cc(C)cc2C)CC3)cc1	none
Cc1ccc(S(=O)(=O)Nc2ccc(S(=O)(=O)Nc3nccs3)cc2)cc1C	none (no result: Fam108B inh, PME-1 primary)
COc1ccc(N2C(=O)NC(NS(=O)(=O)c3ccc(NC(C)=O)cc3)(C(F)(F)F)C2=O)cc1 (stereo not given)	none
COc1ccc(OC)c(-c2csc(NC(=O)CSc3ccc(Br)cc3)n2)c1	none
COc1cc(-c2ccc(Nc3ccccc3C(=O)O)c(OC)c2)ccc1Nc1ccccc1C(=O)O	PAFAH1B3 FP inh 28.7, PAFAH2 FP inh 54.0 (no result: pPAFAH inh, Fam108B inh, PME-1 primary)
Cc1nn(C(=O)c2ccco2)c(C)c1Sc1ccccc1	PAFAH2 FP inh 52
O=C1CCCC2=C1C(c1ccncc1)c1c(nc(SCc3ccccc3Cl)[nH]c1=O)N2 (stereo not given)	none
CC(C)CC1=C/C(=C/c2ccc(-c3ccccc3)o2)C(=O)O1	pPAFAH inh 29
O=c1oc2ccccc2c(Nc2cc3ccccc3cc2O)c1[N+](=O)[O-]	pPAFAH inh 27
Nc1nnc(SCC(=O)NCCOc2ccccc2)s1	none
O=C(NCc1ccccc1)C(=O)Nc1nc(C23CC4CC(CC(C4)C2)C3)cs1	none
O=S(c1ccccc1)C(c1ccccc1)c1ccccc1 (stereo not given)	PAFAH1B2 inh 24 (no result: pPAFAH inh, Fam108B inh, PME-1 primary)
Cc1cccc2cc(C#N)c(SCC(=O)NNC(=O)Cc3ccccc3)nc12	none
O=C(NCC(O)c1ccccc1)c1cccs1 (stereo not given)	none
CC(C)(C)[C@H]1COC(=O)[C@@H](Cc2ccc(F)cc2)C/C=C\C[C@@H](CC(=O)N[C@@H](CO)Cc2ccccc2)C(=O)N1	PAFAH1B2 inh 33.8 (no result: Fam108B inh, PME-1 primary)
O=S(=O)(c1ccc(Cl)cc1)N1CCCC1c1nc2ccccc2s1 (stereo not given)	pPAFAH inh 30
Cc1ccc(N=Cc2cc3c(cc2[N+](=O)[O-])OCO3)cc1[N+](=O)[O-]	pPAFAH inh 30.9 (no result: PAFAH1B3 FP inh, PAFAH2 FP inh, PAFAH1B2 inh)
COc1ccccc1NS(=O)(=O)c1ccc(N/N=C(\C)C(C)C)c([N+](=O)[O-])c1	none
Cn1cc([N+](=O)[O-])c(C(=O)Nc2ccc(-c3nc4ccccc4o3)cc2)n1	none
Cc1nc(N)nc(N)c1Oc1ccc(Cl)cc1	none (no result: pPAFAH inh, Fam108B inh, PME-1 primary)
COCCOC(=O)c1c(C)n(C)c2ccc(OC(=O)c3ccccc3F)cc12	none
COc1ccc2[nH]c3c(c2c1)CCN1C(=O)C(CC(=O)NCCCn2ccnc2)C[C@H](C(=O)N(C(C)C)C(C)C)[C@@]31C (stereo not given in full)	none (no result: Fam108B inh, PME-1 primary)
Cc1onc(NC(=O)NC(=O)c2c(Cl)cccc2Cl)c1Br	PME-1 primary 26
COc1ccc(C(=O)c2ccc(OC)c(OC)c2)cc1OC	none
Cc1ccc(S(=O)(=O)N(C)C)cc1NC(=O)COC(=O)CSc1ccccc1	pPAFAH inh 28
COc1cc2c(cc1OC)C(C)N(C(=O)[C@@H](NC(=O)c1ccccc1)C(C)C)CC2 (stereo not given in full)	none
Cc1ccc(NS(=O)(=O)c2ccc3c(c2)CC(=O)N3)c(C)c1	pPAFAH inh 33
O=C(COC(=O)c1ccccc1NS(=O)(=O)c1cc([N+](=O)[O-])ccc1Cl)c1ccccc1	none (no result: PAFAH1B3 FP inh, PAFAH2 FP inh, PAFAH1B2 inh)
CSc1cccc(CN2CCC(Oc3ccc(C(=O)N4CCCCC4)cc3)CC2)c1	none
COc1ccc(NC(=O)CCc2nnc3ccc(N4CCN(c5cccc(OC)c5)CC4)nn23)cc1	none
COc1ccc(-c2[nH]ncc2N=Nc2cc(C)cc(C)c2)cc1	none
COc1ccc(N(C)S(=O)(=O)c2cccc(C(=O)N3CCN(S(=O)(=O)c4ccc(C)cc4)CC3)c2)cc1	PAFAH1B2 inh 55.4
Cc1ccc2[nH]cc(CCNS(=O)(=O)c3ccc(F)cc3)c2c1	PAFAH1B2 inh 27.3 (no result: pPAFAH inh, Fam108B inh, PME-1 primary)
Cc1c(C(=O)N/N=C/c2ccc(O)c(Br)c2)sc(N)c1C#N	PME-1 primary 29
CCn1c(SCC(=O)N(C)C)nc2cc(S(=O)(=O)N3CCOCC3)ccc21	PAFAH1B2 inh 77.7
COc1ccc(CNC(=O)COC(=O)/C=C/c2ccco2)cc1	none
CC1(C)CC(=O)C2=C(C1)N(CCN1CCOCC1)C1=C(C(=O)CC(C)(C)C1)C2c1ccc(Cl)cc1	none
CC(C)Cc1nc2sc3c(c2c(=O)n1N)CC(C)(C)OC3	none
Cc1nnc(SCC(=O)NCC2CCCO2)n1Cc1ccccc1 (stereo not given)	none (no result: Fam108B inh, PME-1 primary)
CCCCN(CC)CCCNC(=O)c1cn(C)c2ccc(S(=O)(=O)N(C)C3CCCCC3)cc2c1=O	PME-1 primary 40.2
CC(=O)Oc1ccc(-c2nc3ccccc3c(=O)o2)cc1	none
N#CCC(=O)Nc1ccc(C(=O)OCc2ccccc2Oc2ccccc2)cc1	PME-1 primary 38
CCCCCCSc1ccc([C@H]2N[C@@](Cc3ccccc3)(C(=O)OC)[C@H]3C(=O)N(C)C(=O)[C@@H]23)cc1OC	none
CCCc1ccc2oc(C(=O)N3CCC[C@H]3CO)c(C)c2c1	none
O=C(COC(=O)/C=C/c1ccccc1)NCCNC(=O)COC(=O)/C=C/c1ccccc1	none
O=C(NN1C(=O)c2cc(Br)ccc2NC1c1cc(Br)cc(Br)c1O)c1ccncc1 (stereo not given)	pPAFAH inh 30
CN(CCC#N)C(=O)COC(=O)c1c2c(nc3ccccc13)/C(=C/c1ccco1)CC2	pPAFAH inh 27
CC(C)NC(=O)Cn1cc(C(=O)C2CC2)c2ccccc21	none
Nc1cc2c(cc1O)CCCC2	pPAFAH inh 30.7
CN(c1ccccc1)S(=O)(=O)c1cccc(NC(=O)CSc2ncn[nH]2)c1	PAFAH1B2 inh 24.9
NNC(=O)c1oc2nc(-c3ccco3)cc(-c3ccco3)c2c1N	pPAFAH inh 34 (no result: PAFAH1B3 FP inh, PAFAH2 FP inh, PAFAH1B2 inh)
O=C(COC(=O)c1cccnc1Cl)Nc1cccc(S(=O)(=O)N2CCOCC2)c1	none (no result: Fam108B inh, PME-1 primary)
CC(CCc1ccccc1)NS(=O)(=O)c1ccccc1F (stereo not given)	PAFAH1B2 inh 29.2
O=C(COC(=O)CSc1ccc(F)cc1)NCCCc1ccccc1	PAFAH1B2 inh 29.2
Cc1ccc(C(=O)c2ccccc2C(=O)OCC(=O)NC(=O)NC(C)(C)C)cc1	none
COc1cc(NC(=O)CSc2ncnc3sc4c(c23)CCCC4)c(C(=O)O)cc1OC	pPAFAH inh 26
COC(=O)C1=C(CSc2nc3c(cc2C#N)CN(C)CC3)OC(N)=C(C#N)C1c1ccccc1F (stereo not given)	pPAFAH inh 28
